Several values for one entry are separate records, joined by “and”; a condition that tells them apart may be missing. Identical values can stand only once. Among all 640,000 compounds or so, about 9,300 (1.5%) were called active. No stated cut-off is given here; in the data, active means inhibition above about 32%; inactive means the rest. Many of the other results were omitted from the sample, so actives are more common in it than they were.
Assay: TEAD-YAP interaction inhibition, primary screen, TEAD-YAP interaction inhibitor project, luminescence, HEK-TIYL cells (AID 1259422);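 further: 0% = median of test compound wells and 100% = reference inhibitor wells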
Details: TEAD-Gal4/YAP UAS-luciferase luminescence, at 9.12 µM, hits give high values
With `Cn1cc(S(=O)(=O)N2CCCC2)cc1C(=O)N1CCC(Cc2ccccc2)CC1` the inhibition was -7.23% (inactive). With `COc1ccc(Cl)cc1Nc1c(-c2ccc3c(c2)OCC(=O)N3)c(=O)c1=O` the inhibition was 2.85% (inactive). For `Cc1cc(/C=C2\C(=N)N3N=C(S(C)(=O)=O)SC3=NC2=O)c(C)n1-c1ccc(F)cc1`, the inhibition was 4.07% (inactive). For `COc1ccc(OC(C)C(=O)Nc2ccc(C(=O)OC(C)C)cc2)cc1` (stereo unspecified), the inhibition was 11.3% (inactive). In the case of `CCC(/C=C1\Sc2ccc(-c3ccccc3)cc2N1CC)=C\c1sc2ccc3ccccc3c2[n+]1CC`, the inhibition is reported as 21.8% (inactive). For `CCOCCOC(=O)C1=C(C)NC2=C(C(=O)CC(c3cccs3)C2)C1c1ccc(OC(C)=O)cc1` (stereo unspecified), the inhibition was 7.32% (inactive). With `COc1ccc2c(c1OC)C(=O)N(c1ccc(O)cc1)C2` the inhibition was 67.1% (active). For `Nc1ncnc(NCc2ccc(Cl)cc2)c1[N+](=O)[O-]`, the inhibition was -0.74% (inactive). With `COc1ccc(S(=O)(=O)CCC(=O)Nc2ccc(C)cc2Br)cc1` the inhibition was -9.1% (inactive). For `CCOc1ccc(C2N(c3cccc(Cl)c3)C(=O)C3CCCN32)cc1OC` (stereo unspecified), the inhibition was 0.7% (inactive). For `Cc1nc2ccccn2c1CN1CCN(CC(O)COCc2ccc(Cl)cc2)CC1` (stereo unspecified), the inhibition was 22.8% (inactive). With `Cc1c(/C=N\Nc2ccc([N+](=O)[O-])cc2)c2ccccc2n1C` the inhibition was 12.8% (inactive). With `COC1CCN(c2nc(CN3CCCC3c3nccs3)nc3ccc(Cl)cc23)CC1` (stereo unspecified) the inhibition was 42.9% (active). For `COc1ccc(-n2ncc3c(Nc4ccc(F)c(Cl)c4)ncnc32)cc1`, the inhibition was 13.3% (inactive). For `COc1cccc(/C=N/NC(=O)c2cc(-c3cccs3)[nH]n2)c1O`, the inhibition was 68% (active). In the case of `Cc1cccc(-n2c(SCC(=O)NNC(=O)c3ccco3)nnc2-c2cccnc2)c1C`, the inhibition is reported as -0.49% (inactive). For `Cc1ccc(/C=C2/SC(=O)N(CCC(=O)O)C2=O)cc1`, the inhibition was 19.7% (inactive). For `CC[n+]1cc(C)ccc1/C=C/c1ccc(N(C)C)cc1`, the inhibition was 86.9% (active). For `COc1cccc(/C=C(\C#N)c2nn(CCO)c(N)c2C#N)c1OCc1ccc(Cl)cc1Cl`, the inhibition was 2.5% (inactive). In the case of `CCOC(=O)C1=C(C)N=c2s/c(=C\c3ccc(-c4ccc([N+](=O)[O-])cc4)o3)c(=O)n2C1c1cccs1` (stereo unspecified), the inhibition is reported as 6.56% (inactive). In the case of `CCN(CC)S(=O)(=O)c1ccc(N2CCc3ccccc32)c([N+](=O)[O-])c1`, the inhibition is reported as -8.71% (inactive). For `CCOC(=O)C1(CO)NC(c2ccc(O)cc2)C2C(=O)N(C)C(=O)C21` (stereo unspecified), the inhibition was -8.15% (inactive). With `CCN(CC)c1ccc2cc(-c3nc4ccc(Cl)cc4[nH]3)c(=O)oc2c1` the inhibition was 25.2% (inactive). With `O=c1cc(-c2ccccc2)sc2ccc(Cl)cc12` the inhibition was -23.1% (inactive). For `Clc1cc2nc3[nH]c4ccccc4c3nc2cc1Cl`, the inhibition was -25.4% (inactive). For `Cc1ccccc1C1=NN2C(=N)/C(=C/c3c(C)nn(-c4ccccc4)c3Cl)C(=O)N=C2S1`, the inhibition was -14.8% (inactive). For `CC(Oc1ccc(Cl)cc1Cl)C(=O)Nc1ccc(C(=O)O)cc1` (stereo unspecified), the inhibition was 11.5% (inactive). In the case of `Cc1ccc(S(=O)(=O)N2CCCC2C(=O)NCCO)cc1` (stereo unspecified), the inhibition is reported as -1.16% (inactive). For `Cc1ccc(Nc2nc(-c3ccccn3)cs2)cc1C`, the inhibition was 49.9% (active). In the case of `CCOCCCn1c(SCc2cc(=O)n3ccccc3n2)nc2ccccc2c1=O`, the inhibition is reported as 0.02% (inactive). In the case of `COc1ccc2nc(NC(=O)c3ccccc3OC)sc2c1`, the inhibition is reported as 5.95% (inactive). For `Cc1cc(C(=O)N(Cc2ccccc2)C(C)C2CC2)c(Cl)cc1Cl` (stereo unspecified), the inhibition was -10.9% (inactive). For `COc1cccc(C(=O)/C=C\Nc2ccc(S(=O)(=O)Nc3nc(C)cc(C)n3)cc2)c1`, the inhibition was -30.1% (inactive) and -6.6% (inactive). In the case of `O=C(Cc1cccc2ccccc12)Nc1ccccc1-c1nc2ccccc2s1`, the inhibition is reported as 4.57% (inactive). In the case of `CCCOc1ccc(N2C(=O)CC(N(CCC34CC5CC(CC(C5)C3)C4)C(C)=O)C2=O)cc1` (stereo unspecified), the inhibition is reported as 1.87% (inactive). For `Cc1ccc(S(=O)(=O)Nc2ccccc2C(=O)NN)cc1`, the inhibition was 12.8% (inactive). With `FC(F)(F)c1ccc(Cn2cnc3c(NCc4nc5ccccc5[nH]4)nc(Cl)nc32)cc1` the inhibition was -2.85% (inactive). In the case of `CC(C)n1cnc2c(NCCCN3CCCC3=O)nc(Nc3ccc(-n4ccnc4)cc3)nc21`, the inhibition is reported as 44.4% (active). For `CCN1C(=O)/C(=c2\sc3nc(-c4ccccc4)nn3c2=O)c2ccccc21`, the inhibition was -17.8% (inactive). For `CC1=C(C(=O)OCC2CCCO2)C(c2cccs2)C2=C(CC(c3cccs3)CC2=O)N1` (stereo unspecified), the inhibition was 9.36% (inactive). In the case of `O=C1CCCN1CCCNc1nc(Nc2ccncn2)nc2c1ncn2-c1ccsc1`, the inhibition is reported as 50.5% (active). In the case of `O=C(Nc1ccc(Br)cn1)c1ccccc1Cl`, the inhibition is reported as -0.48% (inactive). For `Cc1cccc(NC(c2ccc3c(c2)OCO3)c2ccc3ccc(C)nc3c2O)n1` (stereo unspecified), the inhibition was 15.8% (inactive). For `CCN(CC)CCn1c(=S)sc2c(=O)n(-c3ccccc3OC)c(SCc3ccccc3Cl)nc21`, the inhibition was -5.55% (inactive). For `Cc1ncccc1-c1ncn(-c2ccc(Nc3nccc(-c4cc(F)cc(N5CCOCC5)c4)n3)cc2)n1`, the inhibition was -3.6% (inactive). For `Cc1ccc(-c2nc(CSCC(=O)N3CCC(C(N)=O)CC3)c(C)o2)cc1`, the inhibition was 10.6% (inactive). In the case of `O=[N+]([O-])c1cccc(S(=O)(=O)NNc2ccccc2)c1`, the inhibition is reported as 2.84% (inactive). For `O=C(Nc1cccnc1Cl)c1cc2nc3c(c(C(F)(F)F)n2n1)CCc1ccccc1-3`, the inhibition was 5.92% (inactive). In the case of `CN(C)S(=O)(=O)c1ccc(NC(=O)COC(=O)c2ccc(NC(N)=O)cc2)cc1`, the inhibition is reported as -1.47% (inactive). In the case of `CCOC(=O)c1sc2ncn(CC(=O)Nc3cccc(C(F)(F)F)c3)c(=O)c2c1C`, the inhibition is reported as 0.34% (inactive). For `CCOC(=O)C1CCN(S(=O)(=O)c2cc(Br)ccc2OCC)CC1`, the inhibition was 0.17% (inactive). In the case of `COc1ccc(CNS(=O)(=O)c2ccc(Oc3ccc(S(=O)(=O)NCc4ccc(OC)cc4)cc3)cc2)cc1`, the inhibition is reported as 55.4% (active). With `CCN(CC)CCNC(=O)c1ccc(Nc2cc(Nc3ccccc3C(=O)NC)c(C(F)(F)F)cn2)c(C)c1` the inhibition was 84.7% (active). For `CCOC(=O)C1=C(C)NC2=C(C(=O)CC(C)(C)C2)C1c1cccs1` (stereo unspecified), the inhibition was 7.66% (inactive). With `COc1cc2nc(/C=C/c3ccco3)oc(=O)c2cc1OC` the inhibition was 0.76% (inactive). In the case of `O=C(Nc1ccccc1Br)c1ccc(Cl)c([N+](=O)[O-])c1`, the inhibition is reported as -1.84% (inactive).

Source: PubChem BioAssay AID1259422 (The Scripps Research Institute Molecular Screening Center, 2018)
